Results filed as inconclusive are left out. Activity calls are given as the source filed them. How the source made its calls, unless noted: active means hit-call score of the fitted dose curve at least 0.9, where 1 is the maximum; inconclusive means response in the unintended direction; inactive means score below 0.9.
Tests used:
[1] = ATG_TAL_CIS: Attagene CIS-FACTORIAL HepG2 Assay for human TAL Basal Promoter (AID 2282966; active means hit-call score of the fitted dose curve at least 0.9, where 1 is the maximum; inactive means score below 0.9;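 further: background control endpoint measuring basal TAL promoter reporter mRNA not a specific factor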); details: HepG2 Attagene cis-factorial TAL promoter reporter; actives raise or lower the signal
Method in brief: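 Endogenous transcription-factor activity is sensed in HepG2 cells through transfected cis-promoter reporter constructs. After 24 h dosing, reporter transcripts are quantified by RT-PCR and capillary electrophoresis. Gain or loss of signal is fitted relative to DMSO.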

[2] = ATG_VDRE_CIS: Attagene CIS-FACTORIAL HepG2 Assay for human Vitamin D Receptor Element (VDRE) (AID 2282968; active means hit-call score of the fitted dose curve at least 0.9, where 1 is the maximum; inactive means score below 0.9); details: HepG2 VDRE cis-reporter transcription, actives raise or lower the signal
Method in brief: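 Compounds were applied for 24 h to HepG2 cells transfected with promoter-regulated reporter units. Total RNA was reverse-transcribed, and reporter amplicons were fluorescently labelled and sized by capillary electrophoresis.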

[3] = molecular target: Estrogen receptor (Homo sapiens) (UniProt P03372); experiment: ATG_ERa_TRANS: Attagene TRANS-FACTORIAL HepG2 Assay for human Estrogen Receptor alpha (ERa) (AID 2282970); details: HepG2 Attagene TRANS ERa GAL4 reporter, mRNA
Method in brief: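 Transfected HepG2 cells carrying GAL4-UAS-driven reporter units were dosed for 24 hours. Total RNA was reverse-transcribed, reporter sequences PCR-amplified, FAM-labelled, HpaI-digested and resolved by capillary electrophoresis. Increases over DMSO control defined activity.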

[4] = molecular target: X-box-binding protein 1 (Homo sapiens) (UniProt P17861); experiment: ATG_Xbp1_CIS: Attagene CIS-FACTORIAL HepG2 Assay for human X-box Binding Protein 1 (XBP1) (AID 2282972; active means hit-call score of the fitted dose curve at least 0.9, where 1 is the maximum; inactive means score below 0.9); details: HepG2 XBP1 cis-element reporter, Attagene multiplex; actives raise or lower the signal
Method in brief: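 Human hepatoma HepG2, cis-element reporter system, 24 h treatment; mRNA quantified by RT-PCR/CE fluorescence; fit relative to DMSO.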

[5] = ATG_GAL4_TRANS: Attagene TRANS-FACTORIAL HepG2 Assay for GAL4 (Internal Marker) (AID 2282976); details: HepG2 Attagene TRANS GAL4 internal marker reporter
Method in brief: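 Fluorescence from capillary electrophoresis of labelled RT-PCR products quantifies reporter mRNA induction after 24 h dosing of HepG2 cells carrying transfected GAL4-UAS reporter transcription units. Vehicle DMSO serves as baseline.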

[6] = molecular target: Oxysterols receptor LXR-alpha (Homo sapiens) (UniProt Q13133); experiment: ATG_LXRa_TRANS: Attagene TRANS-FACTORIAL HepG2 Assay for human Liver X Receptor alpha (LXRa) (AID 2282980); details: HepG2 Attagene TRANS reporter, LXRa transactivation
Method in brief: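 Transient HepG2 transfectants, 24 h dosing, RT-PCR/CE mRNA reporter quantitation; gain-of-signal vs DMSO.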

[7] = molecular target: Oxysterols receptor LXR-beta (Homo sapiens) (UniProt P55055); experiment: ATG_LXRb_TRANS: Attagene TRANS-FACTORIAL HepG2 Assay for human Liver X Receptor beta (LXRb) (AID 2282981); details: HepG2 Attagene TRANS GAL4-LXRb reporter, mRNA
Method in brief: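 Multiplexed reporter assay, HepG2, 24 h dosing. Fluorescence of labelled RT-PCR products after capillary electrophoresis gives transcript level; positive fitting direction relative to DMSO.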

[8] = molecular target: Hepatocyte nuclear factor 4-alpha (Homo sapiens) (UniProt P41235); experiment: ATG_HNF4a_TRANS: Attagene TRANS-FACTORIAL HepG2 Assay for human Hepatocyte Nuclear Factor 4 alpha (HNF4a) (AID 2282982); details: HepG2 HNF4a transactivation reporter, mRNA readout
Method in brief: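 Endpoint reflects transcriptional activation of a GAL4-UAS reporter by an HNF4a-GAL4 chimera in transfected HepG2 cells, 24 h post-dosing. Fluorescence from RT-PCR products separated by capillary electrophoresis; DMSO baseline.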

[9] = ATG_M_06_TRANS: Attagene TRANS-FACTORIAL HepG2 Assay for M06 Transcription Factor (Internal Marker) (AID 2282983); details: HepG2 Attagene TRANS M06 internal marker reporter
Method in brief: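 Human liver HepG2 cells bearing transiently transfected chimeric NR-GAL4 reporter units were treated with chemicals for 24 h. Total RNA was reverse-transcribed, reporter sequences amplified and labelled, then quantified by capillary electrophoresis. Activity was fitted upward relative to DMSO.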

[10] = ATG_M_32_TRANS: Attagene TRANS-FACTORIAL HepG2 Assay for M32 Transcription Factor (Internal Marker) (AID 2282984); details: HepG2 Attagene TRANS M32 internal marker reporter;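 further: transcript level of a background control reporter unit measured by RT-PCR and capillary electrophoresis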
Method in brief: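 Internal-marker readout from a multiplexed transcription reporter panel. HepG2 cells were transfected with GAL4-UAS reporter units, treated 24 hours, and reporter transcript levels determined by fluorescence after RT-PCR and capillary separation.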

[11] = molecular target: Transcriptional activator Myb (Homo sapiens) (UniProt P10242); experiment: ATG_Myb_CIS: Attagene CIS-FACTORIAL HepG2 Assay for human Myeloblastosis (Myb) Proto-Oncogene Transcription Factor (AID 2282986; active means hit-call score of the fitted dose curve at least 0.9, where 1 is the maximum; inactive means score below 0.9); details: HepG2 Attagene CIS-FACTORIAL Myb reporter transcription; actives raise or lower the signal
Method in brief: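 Transiently transfected HepG2 cells, treated 24 h. Reporter mRNA quantified by RT-PCR/capillary electrophoresis; bidirectional fit relative to DMSO.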

[12] = molecular target: Nuclear respiratory factor 1 (Homo sapiens) (UniProt Q16656); experiment: ATG_NRF1_CIS: Attagene CIS-FACTORIAL HepG2 Assay for human Nuclear Respiratory Factor 1 (NRF1) Orphan Gene (AID 2282987; active means hit-call score of the fitted dose curve at least 0.9, where 1 is the maximum; inactive means score below 0.9); details: HepG2 NRF1 cis-element reporter, Attagene multiplex; actives raise or lower the signal
Method in brief: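 Cells (HepG2, transient MRTU transfection) are exposed to compound for 24 h, then RNA isolated and reporter mRNA amplified and fluorescently labelled. Fragments are separated by capillary electrophoresis; signal change is fitted bidirectionally relative to DMSO.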

[13] = ATG_M_19_TRANS: Attagene TRANS-FACTORIAL HepG2 Assay for M19 Transcription Factor (Internal Marker) (AID 2282974); details: HepG2 Attagene TRANS-FACTORIAL M19 internal marker reporter
Method in brief: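 Reporter mRNA induction was measured in transfected HepG2 cells 24 h after dosing. Endpoint fitted upward relative to DMSO and serves as a background control within the multiplexed TRANS panel.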

[14] = molecular target: Glucocorticoid receptor (Homo sapiens) (UniProt P04150); experiment: ATG_GR_TRANS: Attagene TRANS-FACTORIAL HepG2 Assay for human Glucocorticoid Receptor (GR) (AID 2282978); details: HepG2 Attagene TRANS GR reporter, mRNA transcription;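 further: activators score as hits since higher reporter transcript over DMSO is fitted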
Method in brief: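 Reporter transcript levels, detected by fluorescence after RT-PCR and capillary electrophoresis, served as the endpoint. HepG2 cells bearing transfected GAL4-UAS reporters responsive to NR-GAL4 chimeras were incubated with compound 24 h; DMSO defined baseline.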

[15] = molecular target: Nuclear receptor subfamily 4 group A member 2 (Homo sapiens) (UniProt P43354); experiment: ATG_NURR1_TRANS: Attagene TRANS-FACTORIAL HepG2 Assay for human Nuclear Receptor Related Protein 1 (NURR1) (AID 2282985); details: HepG2 Attagene TRANS reporter, mRNA readout
Method in brief: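 Endpoint: reporter mRNA increase relative to DMSO. HepG2 cells transfected with reporter units, treated 24 h; RNA processed by RT-PCR, labelling, HpaI digestion and capillary electrophoresis.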

[16] = molecular target: Nuclear receptor subfamily 1 group I member 3 (Homo sapiens) (UniProt Q14994); experiment: ATG_CAR_TRANS: Attagene TRANS-FACTORIAL HepG2 Assay for human Constitutive Androstane Receptor (CAR) (AID 2282969); details: HepG2 Attagene TRANS-FACTORIAL CAR reporter;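 further: activators raise reporter mRNA above DMSO so AC50 marks induction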
Method in brief: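 Transiently transfected HepG2, multiplex TRANS reporters (CAR-Gal4 chimera driving GAL4-UAS reporter). 24 h dosing. Readout: reporter transcript by RT-PCR + capillary electrophoresis, fluorescence intensity; positive direction vs DMSO.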

[17] = molecular target: Estrogen-related receptor gamma (Homo sapiens) (UniProt P62508); experiment: ATG_ERRg_TRANS: Attagene TRANS-FACTORIAL HepG2 Assay for human Estrogen-Related Receptor gamma (ERRg) (AID 2282977); details: HepG2 Attagene TRANS reporter, ERRg transactivation;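 further: hits increase reporter signal over DMSO so potencies reflect activators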
Method in brief: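 Exogenous NR-Gal4 chimera activity measured as reporter transcript induction after 24 h in transiently transfected HepG2 cells. RNA reverse-transcribed, PCR-amplified, 6-FAM-labelled and resolved by capillary electrophoresis; increase over DMSO baseline.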

[18] = molecular target: Steroid hormone receptor ERR1 (Homo sapiens) (UniProt P11474); experiment: ATG_ERRa_TRANS: Attagene TRANS-FACTORIAL HepG2 Assay for human Estrogen-Related Receptor alpha (ERRa) (AID 2282971); details: HepG2 Attagene TRANS reporter, ERRa transactivation
Method in brief: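 HepG2 cells were transiently transfected with multiple GAL4-UAS reporter units, then dosed with compound for 24 h. Total RNA was reverse-transcribed, reporter cDNA PCR-amplified and fluorescently labelled, and fragments resolved by capillary electrophoresis; induction was compared with DMSO.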

Measured: AC50

Chain of Glucocorticoid receptor (Homo sapiens) (P04150 whole entry, looked up, the tested form may be a part): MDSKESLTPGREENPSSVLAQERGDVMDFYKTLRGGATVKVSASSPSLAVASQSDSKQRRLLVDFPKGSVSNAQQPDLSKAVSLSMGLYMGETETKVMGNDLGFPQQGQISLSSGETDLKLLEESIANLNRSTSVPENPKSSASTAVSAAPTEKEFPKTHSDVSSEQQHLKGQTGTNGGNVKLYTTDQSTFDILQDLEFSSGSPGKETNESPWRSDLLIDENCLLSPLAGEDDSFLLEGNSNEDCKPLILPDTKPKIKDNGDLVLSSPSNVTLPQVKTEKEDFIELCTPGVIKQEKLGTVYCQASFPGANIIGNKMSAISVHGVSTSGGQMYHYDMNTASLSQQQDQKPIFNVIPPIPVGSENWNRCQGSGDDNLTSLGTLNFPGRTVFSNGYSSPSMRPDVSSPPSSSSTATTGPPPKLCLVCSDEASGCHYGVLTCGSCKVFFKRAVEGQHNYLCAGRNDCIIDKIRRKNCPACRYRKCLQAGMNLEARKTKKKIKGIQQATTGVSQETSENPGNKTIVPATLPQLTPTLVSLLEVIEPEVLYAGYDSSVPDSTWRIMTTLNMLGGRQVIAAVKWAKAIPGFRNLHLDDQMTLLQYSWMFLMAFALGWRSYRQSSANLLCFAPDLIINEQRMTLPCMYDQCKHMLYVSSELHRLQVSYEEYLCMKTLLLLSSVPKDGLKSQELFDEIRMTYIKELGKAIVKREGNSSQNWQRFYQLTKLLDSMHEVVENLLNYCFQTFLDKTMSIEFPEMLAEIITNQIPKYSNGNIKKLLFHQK
Chain of Oxysterols receptor LXR-beta (Homo sapiens) (P55055 whole entry, looked up, the tested form may be a part): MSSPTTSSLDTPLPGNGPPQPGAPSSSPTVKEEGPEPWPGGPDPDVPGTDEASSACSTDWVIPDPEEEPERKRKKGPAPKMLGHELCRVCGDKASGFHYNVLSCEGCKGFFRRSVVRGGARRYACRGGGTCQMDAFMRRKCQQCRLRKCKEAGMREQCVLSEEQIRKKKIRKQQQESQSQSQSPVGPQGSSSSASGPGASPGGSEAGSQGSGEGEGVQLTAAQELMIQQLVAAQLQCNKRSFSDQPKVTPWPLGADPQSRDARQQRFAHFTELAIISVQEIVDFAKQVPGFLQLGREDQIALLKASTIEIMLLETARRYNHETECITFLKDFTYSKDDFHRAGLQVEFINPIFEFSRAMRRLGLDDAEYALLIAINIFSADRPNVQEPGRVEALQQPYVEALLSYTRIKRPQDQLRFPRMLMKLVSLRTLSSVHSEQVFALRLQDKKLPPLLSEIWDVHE
Chain of Hepatocyte nuclear factor 4-alpha (Homo sapiens) (P41235 whole entry, looked up, the tested form may be a part): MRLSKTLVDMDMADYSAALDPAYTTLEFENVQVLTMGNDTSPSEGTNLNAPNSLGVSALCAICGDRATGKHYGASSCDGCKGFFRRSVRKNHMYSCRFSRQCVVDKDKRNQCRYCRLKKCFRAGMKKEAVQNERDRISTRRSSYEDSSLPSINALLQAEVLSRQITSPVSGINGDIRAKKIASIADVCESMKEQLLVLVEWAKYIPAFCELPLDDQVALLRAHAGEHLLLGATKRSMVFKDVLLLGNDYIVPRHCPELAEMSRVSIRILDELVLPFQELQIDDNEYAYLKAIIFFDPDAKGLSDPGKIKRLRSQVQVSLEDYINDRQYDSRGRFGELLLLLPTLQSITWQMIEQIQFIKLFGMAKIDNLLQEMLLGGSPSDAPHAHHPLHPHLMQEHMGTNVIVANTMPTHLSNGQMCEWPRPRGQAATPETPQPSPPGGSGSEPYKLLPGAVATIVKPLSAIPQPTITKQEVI
Chain of Oxysterols receptor LXR-alpha (Homo sapiens) (Q13133 whole entry, looked up): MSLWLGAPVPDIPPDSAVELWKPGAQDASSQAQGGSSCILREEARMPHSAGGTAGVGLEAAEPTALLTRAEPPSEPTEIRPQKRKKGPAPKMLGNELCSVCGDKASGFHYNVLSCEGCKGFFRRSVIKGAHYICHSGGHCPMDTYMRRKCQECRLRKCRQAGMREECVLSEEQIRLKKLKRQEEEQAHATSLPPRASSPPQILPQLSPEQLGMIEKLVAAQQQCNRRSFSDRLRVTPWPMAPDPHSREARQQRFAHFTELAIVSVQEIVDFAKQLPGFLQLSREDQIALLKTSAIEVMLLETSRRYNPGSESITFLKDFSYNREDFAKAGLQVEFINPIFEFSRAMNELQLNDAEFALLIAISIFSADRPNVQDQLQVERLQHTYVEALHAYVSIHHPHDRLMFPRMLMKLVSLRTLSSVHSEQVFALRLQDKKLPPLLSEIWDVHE
Chain of Transcriptional activator Myb (Homo sapiens) (P10242 whole entry, looked up): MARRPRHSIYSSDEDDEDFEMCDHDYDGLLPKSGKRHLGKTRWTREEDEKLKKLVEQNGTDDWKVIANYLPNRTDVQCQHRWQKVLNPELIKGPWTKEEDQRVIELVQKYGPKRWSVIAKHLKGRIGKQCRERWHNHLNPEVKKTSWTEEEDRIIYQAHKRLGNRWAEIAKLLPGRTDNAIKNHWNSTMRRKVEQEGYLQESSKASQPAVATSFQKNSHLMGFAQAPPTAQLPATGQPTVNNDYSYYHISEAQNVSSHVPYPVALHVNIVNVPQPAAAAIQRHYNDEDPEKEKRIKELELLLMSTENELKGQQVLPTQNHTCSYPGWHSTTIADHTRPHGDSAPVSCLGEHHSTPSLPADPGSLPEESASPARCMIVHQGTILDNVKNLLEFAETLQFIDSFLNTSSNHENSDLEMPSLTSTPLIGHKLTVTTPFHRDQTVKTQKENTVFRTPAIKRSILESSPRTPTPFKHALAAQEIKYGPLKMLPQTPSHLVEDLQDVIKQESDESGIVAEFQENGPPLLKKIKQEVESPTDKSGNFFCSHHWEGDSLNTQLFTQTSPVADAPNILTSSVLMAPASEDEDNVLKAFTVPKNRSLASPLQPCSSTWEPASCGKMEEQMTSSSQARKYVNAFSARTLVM
Chain of Nuclear receptor subfamily 4 group A member 2 (Homo sapiens) (P43354 whole entry, looked up): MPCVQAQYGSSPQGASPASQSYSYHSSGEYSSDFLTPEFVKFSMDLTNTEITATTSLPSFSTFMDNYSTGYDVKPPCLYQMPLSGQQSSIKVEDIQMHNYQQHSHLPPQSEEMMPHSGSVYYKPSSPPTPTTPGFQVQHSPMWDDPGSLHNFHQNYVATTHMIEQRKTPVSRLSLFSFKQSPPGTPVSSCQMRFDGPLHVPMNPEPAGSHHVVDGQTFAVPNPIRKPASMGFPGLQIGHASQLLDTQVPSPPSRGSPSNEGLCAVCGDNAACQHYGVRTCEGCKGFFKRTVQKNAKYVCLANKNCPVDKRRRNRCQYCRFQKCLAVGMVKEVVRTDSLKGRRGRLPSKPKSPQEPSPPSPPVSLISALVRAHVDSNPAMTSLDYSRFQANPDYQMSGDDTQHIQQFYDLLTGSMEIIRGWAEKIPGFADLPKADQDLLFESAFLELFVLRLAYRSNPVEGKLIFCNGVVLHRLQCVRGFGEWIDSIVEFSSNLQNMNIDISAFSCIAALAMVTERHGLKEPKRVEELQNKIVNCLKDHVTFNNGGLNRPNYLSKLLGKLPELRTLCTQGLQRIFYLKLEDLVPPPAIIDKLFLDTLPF
Chain of Nuclear respiratory factor 1 (Homo sapiens) (Q16656 whole entry, looked up, the tested form may be a part): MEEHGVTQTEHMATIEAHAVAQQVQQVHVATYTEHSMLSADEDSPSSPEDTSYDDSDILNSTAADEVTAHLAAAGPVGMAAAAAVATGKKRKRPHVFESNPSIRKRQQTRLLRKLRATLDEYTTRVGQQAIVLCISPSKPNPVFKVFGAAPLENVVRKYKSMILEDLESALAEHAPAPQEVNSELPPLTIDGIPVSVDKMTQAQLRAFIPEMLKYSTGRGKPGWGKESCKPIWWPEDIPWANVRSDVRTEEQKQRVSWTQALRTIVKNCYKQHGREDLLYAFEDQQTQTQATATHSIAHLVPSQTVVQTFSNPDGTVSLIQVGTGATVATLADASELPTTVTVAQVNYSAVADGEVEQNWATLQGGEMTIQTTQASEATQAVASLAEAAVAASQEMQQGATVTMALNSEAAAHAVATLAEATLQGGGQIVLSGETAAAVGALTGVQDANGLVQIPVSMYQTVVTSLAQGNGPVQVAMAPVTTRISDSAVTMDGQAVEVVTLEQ
Chain of X-box-binding protein 1 (Homo sapiens) (P17861 whole entry, looked up): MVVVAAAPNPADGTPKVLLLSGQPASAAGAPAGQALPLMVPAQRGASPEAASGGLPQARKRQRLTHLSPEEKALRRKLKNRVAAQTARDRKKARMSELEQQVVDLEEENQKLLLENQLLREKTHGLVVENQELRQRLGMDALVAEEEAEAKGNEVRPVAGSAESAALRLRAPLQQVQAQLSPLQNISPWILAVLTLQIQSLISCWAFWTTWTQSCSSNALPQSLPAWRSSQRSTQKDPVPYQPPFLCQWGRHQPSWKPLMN
Chain of Estrogen-related receptor gamma (Homo sapiens) (P62508 whole entry, looked up, the tested form may be a part): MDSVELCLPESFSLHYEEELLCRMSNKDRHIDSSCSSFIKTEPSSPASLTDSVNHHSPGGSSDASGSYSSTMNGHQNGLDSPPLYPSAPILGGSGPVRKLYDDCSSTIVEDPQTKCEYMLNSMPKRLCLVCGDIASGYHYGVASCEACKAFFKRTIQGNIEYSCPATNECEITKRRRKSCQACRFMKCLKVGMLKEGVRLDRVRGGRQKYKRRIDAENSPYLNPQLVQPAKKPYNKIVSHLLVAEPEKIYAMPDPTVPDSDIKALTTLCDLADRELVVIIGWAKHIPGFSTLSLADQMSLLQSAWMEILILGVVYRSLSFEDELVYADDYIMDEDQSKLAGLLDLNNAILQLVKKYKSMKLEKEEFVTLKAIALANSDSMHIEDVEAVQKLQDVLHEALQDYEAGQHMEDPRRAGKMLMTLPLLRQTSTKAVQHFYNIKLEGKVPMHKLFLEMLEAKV
Chain of Nuclear receptor subfamily 1 group I member 3 (Homo sapiens) (Q14994 whole entry, looked up, the tested form may be a part): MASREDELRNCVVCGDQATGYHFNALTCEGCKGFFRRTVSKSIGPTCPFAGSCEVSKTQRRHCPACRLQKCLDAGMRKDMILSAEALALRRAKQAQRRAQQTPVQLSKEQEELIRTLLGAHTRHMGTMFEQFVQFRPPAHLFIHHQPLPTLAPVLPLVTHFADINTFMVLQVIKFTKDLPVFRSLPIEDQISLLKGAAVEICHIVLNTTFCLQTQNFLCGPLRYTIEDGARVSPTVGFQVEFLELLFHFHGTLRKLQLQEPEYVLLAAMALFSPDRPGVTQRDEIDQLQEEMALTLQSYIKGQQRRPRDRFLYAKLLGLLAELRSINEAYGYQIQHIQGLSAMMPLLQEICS

O=C(OCc1ccccc1)C(=O)OCc1ccccc1
not listed: [13] | [14] | [15] | [16] | [17] | [18]
inactive: all other assays above

Cc1cccc(Nc2ccccc2C(=O)O)c1C
not listed: [2] | [3] | [6] | [16] | [17] | [18]
inactive: all other assays above

C=CC(C)(O)CCC=C(C)CCC=C(C)C (stereo unspecified)
active: [1] 166 µM | [4] 120 µM | [11] 163 µM | [12] 164 µM
inactive: [14] | [6] | [9]

CSc1nc(NC2CC2)nc(NC(C)(C)C)n1
inactive: [1] | [4] | [13] | [6] | [7] | [9] | [10] | [11]

[Ca+2]
not listed: [3] | [10] | [12] | [13] | [16] | [17] | [18]
inactive: all other assays above

Clc1cccc(Cl)n1
not listed: [6] | [9] | [14] | [15] | [18]
inactive: all other assays above

CCCC[n+]1ccccc1
inactive: [1] | [4] | [13] | [6] | [7] | [8] | [10] | [15] | [11] | [12]

C=C(C)[C@@H]1CC[C@@H](C)C[C@@H]1O
inactive: [1] | [5] | [7] | [9] | [10] | [11] | [12]

CCN(CC)CCOC(=O)c1ccc(N)cc1
inactive: [1] | [2] | [18] | [13] | [5] | [17] | [6] | [10] | [11] | [12]

O=[N+]([O-])c1ccc(Nc2ccc(Nc3ccccc3)c(S(=O)(=O)O)c2)c([N+](=O)[O-])c1
active: [4] 172 µM
not listed: [3] | [8] | [9] | [15] | [16] | [17] | [18]
inactive: all other assays above

Reference: PubChem BioAssay (EPA / NIEHS)
